# Reference: PubChem BioAssay AID2690 (NMMLSC, 2010)
# The campaign covered roughly 330,000 compounds. About 590 (0.18%) were called active.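 The calls were made as follows: active = superoxide response under a set limit, about three screen SD below normal (cut at about 65% in these data); inactive = the rest.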 Many of the other results were omitted from the sample, so actives are more common in it than they were.
# Assay: reduction of superoxide in aged yeast, primary screen, HTS (AID 2690);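 also: yeast aged for seven days with compound at 30 °C before DHE staining; 100% = average MFI of all compound-treated wells on the plate with controls excluded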
# Conditions: S. cerevisiae aged cells, superoxide DHE fluorescence; at 10 µM; stronger effect = lower value
row,SMILES,superoxide response (% of plate mean)
1,COc1ccc(C(=O)Nc2ccc(C3(C#N)CCCC3)cc2)cc1OC,87.6% (inactive)
2,O=C(Nc1cccc(Cl)c1Cl)c1ccccc1NC(=O)C1CC=CCC1C(=O)O (stereo not drawn),64.3% (active)
3,CC(C)Oc1ccc(C(=O)Nc2cc(=O)n(C)c(=O)n2C)cc1,99.9% (inactive)
4,O=C(Nc1ccc(Br)cn1)c1ccc([N+](=O)[O-])o1,118% (inactive)
5,Cc1ccc(-c2nn(C(C)(C)C)c3ncnc(N)c23)cc1,55.4% (active)
6,Cc1cc(CNC(=O)C2CCC(=O)N(CCc3ccc(Cl)cc3)C2)no1 (stereo not drawn),101% (inactive)
7,CCc1cc(-c2n[nH]c(=S)n2CC(C)C)cs1,87.8% (inactive)
8,COc1ccc(/C(C)=N/Nc2cc(C(F)(F)F)ccc2Cl)c(OC)c1,87.7% (inactive)
9,CN=C(Nc1cccc(S(=O)(=O)N2CCOCC2)c1)c1ccccc1,96.6% (inactive)
10,Cc1cc(=O)n(C)c(=O)n1CCCNc1ccccc1,84.6% (inactive)
11,CCn1cc(C(=O)NCCO)c(=O)c2cc(F)c(N3CCN(C)CC3)cc21,99.8% (inactive)
12,CN(C)c1ccc(C=NCCc2ccc(S(N)(=O)=O)cc2)cc1,82.2% (inactive)
13,COc1cccc(NC(=O)NCCN2CCCCC2)c1,34.4% (active)
14,O=C(Nc1ccc(Cl)c(Cl)c1)c1ccccc1NC(=O)C1CC=CCC1C(=O)O (stereo not drawn),128% (inactive)
15,Cc1nn(CC(=O)Nc2ccc3c(c2)nc(CN2CCCCC2)n3C)c(=O)c2ccccc12,94.1% (inactive)
16,COc1cc(NC(=O)C2=C(C)OCCS2)c(Cl)cc1C(=O)NCCN1CCN(C)CC1,99.2% (inactive)
17,COc1ccc([N+](=O)[O-])cc1-c1nc2ccccc2nc1-c1ccccc1,99.1% (inactive)
18,Cc1nn(CC(=O)Nc2ccc(F)cc2)c(=O)c2ccccc12,98.5% (inactive)
19,COCCC(=O)N1CCC(Oc2ccc(C(=O)NCc3ccon3)cc2)CC1,92% (inactive)
20,Cc1nc([N+](=O)[O-])cn1CC(=O)Nc1ccc(Cl)cc1,104% (inactive)
21,CC(C)(C)NC(=O)COc1ccc(CNc2ccc3[nH]c(=O)[nH]c3c2)cc1,60.8% (active)
22,CCCC(C)C(=O)OCC(=O)Nc1c(Br)cc(C)cc1Br (stereo not drawn),65.3% (active)

row,SMILES,superoxide response (% of plate mean)
1,COc1ccc(/C=C(/CC(=O)Nc2ccc(C)cc2)c2nc3ccccc3s2)cc1,97.7% (inactive)
2,Cc1cccc2[nH]c(CN(C)C(=O)C3CCC(=O)N(CCc4ccccc4)C3)nc12 (stereo not drawn),102% (inactive)
3,NS(=O)(=O)c1ccc(NC(=O)/C=C/c2ccccc2Cl)cc1,92.5% (inactive)
4,CCCCCCn1cc(C(=O)O)c(=O)c2cc(F)c(N3CCCCC3)cc21,91.2% (inactive)
5,CCCCOC(=O)Nc1sc2nc(C)cc(C)c2c1-n1cccc1,113% (inactive)
6,Cc1ccc(C(=O)O)cc1-c1ccc(/C=C2\SC(=O)N(CC(=O)Nc3ccc4c(c3)OCO4)C2=O)o1,114% (inactive)
7,Cc1ccc(-c2nc(CSCC(=O)NC3CCN(Cc4ccccc4)CC3)c(C)o2)cc1,58.7% (active)
8,COc1ccc2[nH]c(=O)c(CNc3ccc(C)c(C)c3)cc2c1,96.3% (inactive)
9,COc1ccc(-c2nonc2NC(=O)c2oc3ccc(F)cc3c2C)cc1OC,80.1% (inactive)
10,COc1ccc(C2=NN(c3nc4ccccc4s3)C(=O)C2)cc1,51% (active)
11,O=C(Nc1ccncc1)c1ccc([N+](=O)[O-])cc1Cl,103% (inactive)
12,COc1ccc(Nc2nc(NCc3ccco3)nc(N/N=C/c3ccccc3Cl)n2)cc1,99.5% (inactive)
13,Cc1c2cn[nH]c(=O)c2c(C)n1Cc1ccc(F)cc1,86.5% (inactive)
14,Cc1ccc(NC(=O)CN2CCC3(O)CCCCC3C2c2ccc3c(c2)OCO3)c(C)c1 (stereo not drawn),95% (inactive)
15,Cc1cc2c(C)nc(N/N=C/c3ccccc3)nc2o1,97.9% (inactive)
16,CCCC(NC(=O)c1ccco1)c1nc2ccccc2[nH]1 (stereo not drawn),103% (inactive)
17,COc1ccc(CNC(=O)Cc2ccc(-c3ccccc3)cc2)cc1OC,98.2% (inactive)
18,CCC(C(=O)OCC(=O)Nc1c(Cl)cc(Cl)cc1Cl)c1ccccc1 (stereo not drawn),101% (inactive)
19,NC(=O)Cc1ccc2c(c1)[nH]c1ccccc12,40.8% (active)
20,C/C(CC(=O)NC(C)c1ccccc1)=N\NC(N)=S (stereo not drawn),105% (inactive)
21,O=C(NCc1ccc(F)cc1)C1CCC(CNc2c(N3CCOCC3)c(=O)c2=O)CC1 (stereo not drawn),96.9% (inactive)
